Bioassay records (PubChem)
HCMV antiviral: qHTS Assay for inhibitors of the human cytomegalovirus (HCMV); HFF cells, HCMV-luciferase reporter, 72 h; hits give low values; activity change, negative = inhibition, % at 57.5 µM; actives 4.5% (n = 410,000); AID 1259415, 2018; in the data active means activity change below about -60%; inconclusive means no clear call, values can overlap the other calls; inactive means above about -39%
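After 16 h attachment at 37C, HFF cells received test compound and HCMV-luciferase (1 PFU/cell); reporter luminescence read 72 h later, data normalized against buffer-only and known inhibitor Salinomycin.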
FMDV antiviral: High Throughput Screening for Foot and Mouth Disease Virus Antivirals; FMDV antiviral cell-based qHTS; Potency, µM (top dose mostly 57.9 µM), without a hit: at the highest dose activity change, negative = inhibition, most hits filed as inhibitors; actives 1.2% (n = 410,000); AID 1159524, 2015; calls by dose curve; tested in HEK293T cells; further: read-out not given here; potency means the concentration at half of the fitted maximal effect; nearly all actives have a fitted effect of over 45% in size
Giardia FBPA inh: qHTS Assay for Inhibitors of Fructose-1,6-bisphosphate Aldolase from Giardia Lamblia | purified Giardia FBPA | A8B2U2 | AID 2451, 2010 | Potency, µM (series often up to 59.6 µM), for inactives: at the highest dose activity, negative = inhibition, usual class: inhibitors | actives 0.71% (n = 290,000); further: potency means the concentration at half of the fitted maximal effect; nearly all actives have a fitted effect of over 55% in size
Target sequence (A8B2U2 whole entry, looked up): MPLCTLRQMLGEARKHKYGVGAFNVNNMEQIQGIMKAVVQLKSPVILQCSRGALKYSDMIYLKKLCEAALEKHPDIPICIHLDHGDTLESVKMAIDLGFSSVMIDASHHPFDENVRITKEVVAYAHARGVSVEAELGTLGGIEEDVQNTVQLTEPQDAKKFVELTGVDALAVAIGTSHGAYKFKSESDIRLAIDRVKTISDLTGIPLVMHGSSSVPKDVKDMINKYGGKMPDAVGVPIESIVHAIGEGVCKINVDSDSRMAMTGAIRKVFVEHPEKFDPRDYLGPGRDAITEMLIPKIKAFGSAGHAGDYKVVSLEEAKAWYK
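Giardia FBPA (40 nM reagent) was preincubated 10 min at RT with compound (up to 57.5 uM final), then substrate plus GAPDH/TPI/NAD/arsenate coupling system with diaphorase/resazurin was added; resorufin fluorescence (525/598 nm) was read after 20 min.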
Vaccinia Venus: qHTS for Stage-Specific Inhibitors of Vaccinia Orthopoxvirus: Venus Reporter Primary qHTS | Vaccinia virus Venus reporter expression, fluorescence | Potency, µM (top dose mostly 36.5 µM), without a hit: at the highest dose activity change, negative = inhibition, usual class: inhibitors | actives 0.46% (n = 330,000); calls by dose curve; tested in A549 cells; further: potency means the concentration at half of the fitted maximal effect; nearly all actives have a fitted effect of over 30% in size
HCV inh: qHTS Assay for Inhibitors of Hepatitis C Virus (HCV); Huh7.5.1 HCVcc-Cre infection, luciferase reporter, 44 h; Potency, µM (titrated, usually from 41.8 µM), without a hit: at the highest dose activity change, negative = inhibition, hits mostly inhibitors; actives 3.4% (n = 340,000); further: potency means the concentration at half of the fitted maximal effect
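Seed cells (1,000/well) for 4 h; treat with compound and infect with HCVcc-Cre, moi about 0.5. Incubate 44 h, then detect luciferase activity.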
VACV mCherry inh: qHTS for Stage-Specific Inhibitors of Vaccinia Orthopoxvirus: mCherry Reporter Primary qHTS; actives 0.63% (n = 310,000); Potency, µM (highest dose often 36.5 µM), for inactives: at the top dose activity change, negative = inhibition, hits mostly inhibitors; AID 720579, 2013; Vaccinia virus mCherry reporter infection, fluorescence; calls by dose curve; tested in A549 cells; further: potency means the concentration at half of the fitted maximal effect; nearly all actives have a fitted effect of over 35% in size
Numbers without * were called inactive; i = inactive; ? = inconclusive; . = no result given; ! = a repeat was not active; [ ] = another dose, or the depositor's remark. Rows were chosen to be rich in hits. Some 7.5% of all compounds tested hit in one or more screens of this group. Unless noted, the call rests on the fitted dose curve; in most records, active means well fitted curve in the direction sought with a large enough effect; inconclusive means small, poorly fitted or top-dose-only effect, or another doubt; inactive means no such curve, though single readings can be large; an effect the other way counts as inactive or inconclusive. On the % scale 0 is the no-effect control and ±100 the full control effect.

SMILES	HCMV antiviral	FMDV antiviral	Giardia FBPA inh	Vaccinia Venus	HCV inh	VACV mCherry inh
Oc1ccc(NC(=S)Nc2ccc(F)cc2)cc1	-34	20%	-28%	.	5%	.
Cc1oc(-c2ccc(Cl)cc2)nc1CN1CCCC(C(=O)NCCCN2CCOCC2)C1 (stereo not drawn)	?	0%	9%	-22%	6.3µM*	?
Cc1ccc(-n2nc3ccc(NC(=O)c4cc5ccccc5o4)cc3n2)cc1	45	28%	.	0%	.	-10%
COc1ccccc1NS(=O)(=O)c1ccc(N2CCOCC2)c(NC(=O)c2ccco2)c1	-25	40%	2%	-21%	11µM*	-22%
CCOc1ccc(OCCC(=O)OCC(=O)Nc2cccc(S(=O)(=O)N3CCCCC3)c2)cc1	-19	-13%	.	.	?	.
O=C(NC1=NCCS1)c1csc2ccccc12	243	48%	-1%	-15%	7.1µM*	-5%
O=C(Nc1cc(C(F)(F)F)ccc1Cl)c1cc(S(=O)(=O)NCc2ccccc2)ccc1F	-16	6%	.	-17%	.	-17%
Cc1ccc2nc(SCC(=O)NCc3ccc(S(N)(=O)=O)cc3)[nH]c2c1	11	-5%	?	.	-8%	.
c1ccc2[nH]c3cc4ncnc4cc3nc2c1	-87*	6%	?	?	-21%	?
COc1cccc(CN2CCC3(CCC(CNC(=O)c4ccco4)O3)CC2)c1OC (stereo not drawn)	.	-5%	.	5%	.	-7%
C#CCNC(=O)C[C@@H]1C[C@@]2(C(=O)OCC)CCCC=C2N(Cc2ccc(Cl)cc2Cl)C1=O	-1	-3%	.	-3%	.	-4%
Cc1oc(-c2ccccc2F)nc1CS(=O)CC(=O)NC(C)C (stereo not drawn)	9	15%	.	-9%	.	-3%
O=C(Cc1ccc(-c2ccccc2)cc1)NNC(=S)NCc1ccco1	-21	-14%	9%	-12%	11µM*	-18%
CCCCCCc1cc2cc(C(=O)OCC)c(=O)oc2cc1O	-4	-17%	8%	.	-8%	.
O=C1CN(C(=O)/C=C/c2cccc(Cl)c2)c2ccccc2N1	-22	-11%	0%	-8%	14µM*	-15%
O=C(Nc1nc(-c2ccccn2)cs1)c1ccc(-c2ccccc2F)o1	-70*	12%	.	.	?	.
O=C(Cn1ncc(N2CCOCC2)c(Cl)c1=O)c1ccc(Cl)cc1	-36	?	-1%	3%	13%	-22%
Cc1cn([C@H]2C[C@H](O)[C@@H](CNCc3cccn3-c3nccs3)O2)c(=O)[nH]c1=O	6	-6%	.	5%	.	-13%
COc1ccc(OC)c(NS(=O)(=O)c2ccc(NC(=O)c3ccc(NS(C)(=O)=O)cc3)cc2)c1	-83*	-11%	2%	-13%	?	-8%
O=C(Nc1cnn(Cc2ccc(Cl)cc2)c1)c1ccc([N+](=O)[O-])cc1	-39	?	-8%	?	-3%	?
CC1=C(C(=O)OCC2CCCO2)C(c2ccc(C)o2)C2=C(CC(c3ccc(N(C)C)cc3)CC2=O)N1 (stereo not drawn)	.	.	-21%	.	?	.
O=C(OCCOc1ccccc1)c1cc(S(=O)(=O)N2CCOCC2)ccc1Cl	0	-17%	.	.	11%	.
CC1(C(=O)Nc2ccc(Cl)c(C(F)(F)F)c2)Cc2c(-c3ccc(C(N)=O)cc3)ccnc2O1 (stereo not drawn)	-62*	?	.	-22%	.	-23%
CC(=O)OCCCNc1cc(Sc2nc3ccccc3s2)c2nonc2c1[N+](=O)[O-]	.	?	?	-2%	-6%	-3%
CCOC(=O)C1(Cc2cccc(OC)c2)CCN(Cc2cc(OC)ccc2OC)CC1	-40	3%	0%	-14%	?	?
SMILES	HCMV antiviral	FMDV antiviral	Giardia FBPA inh	Vaccinia Venus	HCV inh	VACV mCherry inh
CCCC1(CCC)NC(=O)N(CC(=O)Nc2ccccc2OC)C1=O	-109*	1%	8%	.	-3%	.
O=C(c1ccc(F)cc1F)N1CCCC(c2nc(-c3ccc(F)cc3)no2)C1 (stereo not drawn)	-22	-36%	-8%	-25%	11µM*	i
C[C@]12CCC(=O)C=C1CCC1C2C(O)C[C@]2(C)C1CC[C@]2(O)C(=O)CO (stereo partly drawn)	.	1%	2%	-28%	.	-4%
Clc1ccc(NNc2ccnc3cc(Cl)ccc23)cc1	-69*	9%	9%	.	-13%	.
COCCNC(=O)c1c[nH]c2ccc(S(=O)(=O)N3CCc4ccccc43)cc2c1=O	?	?	-5%	5.6µM*	-17%	?
CCN1CCN(CCCNC(=O)Cn2nc(C)n3c(cc4cc(C)ccc43)c2=O)CC1	-19	-12%	.	-7%	.	-4%
CCOC(=O)c1ccc(N2CCCCC2)c(NS(=O)(=O)c2cccc(C(F)(F)F)c2)c1	-65*	0%	-4%	.	-20%	.
COc1nc(Nc2ccc([N+](=O)[O-])cc2)nc(NC2CCCCC2)n1	-6	-13%	-13%	?	?	-16%
CCC1CCCCN1CCCNC(=O)c1ccc2c(c1)sc1nc(-c3ccc(F)cc3)cn12 (stereo not drawn)	.	42%	.	?	.	?
Cc1ccc(Cl)c(OCC(=O)NCC(c2cccs2)N2CCOCC2)c1 (stereo not drawn)	-68*	?	.	-19%	13µM*	-23%
Cc1ccc2c(c1)/C(=C/c1ccc(F)cc1)C(=O)N2	-10	?	-3%	.	11µM*	.
N#Cc1nc(-c2cccs2)oc1N1CCN(c2ccccc2)CC1	1	-19%	2%	.	2.8µM*	.
CN(CC(=O)Nc1ccccc1Br)C(=O)c1sccc1-c1ccccc1	-29	?	.	.	?	.
Cc1ccc(-c2nnc(SCCC(=O)N3CCOCC3)o2)cc1	-101*	1%	2%	-15%	15%	-4%
Cc1ccc(C(=O)Nc2ccncc2)cc1S(=O)(=O)N1CCOCC1	2	?	.	?	-6%	-27%
Cc1sc2ncnc(N3CCC(C(=O)Nc4ccc(Cl)c(Cl)c4)CC3)c2c1C	0	?	.	.	?	.
COc1ccc(C(C)(C)C)cc1NC(=O)COC(=O)C1=NNC(=O)CC1	-5	-2%	.	.	-10%	.
CCCOc1ccc(N2CC(C(=O)Nc3cccc(Cl)c3Cl)CC2=O)cc1 (stereo not drawn)	-88*	-3%	.	-23%	.	?
S=C(NCc1cccs1)Nc1cccc(Cl)c1	-69*	33%	-4%	.	-16%	.
COc1ccc(/C=N/Nc2nnc(-c3ccccc3)c(=O)[nH]2)cc1	-100*	6%	-6%	-9%	6%	-13%
